A selection: hits, their analogues and other compounds. The true share with any hit is near 1.3%.
3CLpro inhibitor – SARS-CoV 3CLpro protease inhibitors, primary screen, biochemical, quenched FRET. recombinant SARS-CoV 3CLpro, quenched FRET peptide cleavage. Replicase polyprotein 1ab (Severe acute respiratory syndrome coronavirus), P0C6X7. hit rate 0.14% among 290,000. inhibition, % at 6 µM; in the data active = inhibition above about 12%
RN4220 kill – growth inhibition of S. aureus RN4220, primary screen, OD600; 16 h; inhibition, % (concentration not given with the values); hit rate 0.33% among 330,000; in the data active = inhibition above about 85%;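 also: plate controls were untreated cells for no effect and reference antibiotic for full effect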
Mtb bLac sens – beta-lactam sensitization of Mtb H37Rv, H37Rv; M. tuberculosis H37Rv growth with meropenem, percent inhibition; inhibition, % at 25 µM; hit rate 0.27% among 330,000; call rule not given here;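 also: growth measured after seven days incubation then overnight dye step; 0% = bacteria only wells and 100% = bacteria with antibiotic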
Sa ugtP lethal – growth inhibition of ugtP-null S. aureus, primary screen, RN4220 ugtP deletion, OD600. 16 h. growth inhibition, % (concentration not given with the values). hit rate 0.54% among 330,000; in the data active = growth inhibition above about 68%;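 also: plate controls were untreated wells for no effect and antibiotic for full effect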
CCHFV vOTU inh – CCHFV vOTU protease inhibitors, primary screen, biochemical, Pep-AMC substrate, fluorescence | inhibition, % at 11.5 µM | hit rate 0.55% among 370,000 | Crimean-Congo hemorrhagic fever virus L polyprotein viral ovarian tumor (vOTU) protease …; in the data active = inhibition above about 30%; also: 0% = vehicle wells with enzyme and 100% = no enzyme wells
MazF activator – activators of E. coli MazEF toxin-antitoxin RNase, primary screen, biochemical, fluorescence, uHTS. FAM/BHQ RNA-DNA oligo cleavage fluorescence, 5 h. activation, % at 20 µM. hit rate 0.32% among 350,000; in the data active = activation above about 50%
Target sequence (P0AE70 whole entry, looked up): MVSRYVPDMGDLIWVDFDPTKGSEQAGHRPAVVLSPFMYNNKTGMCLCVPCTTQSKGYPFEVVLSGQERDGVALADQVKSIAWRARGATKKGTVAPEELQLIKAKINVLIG
* = called active by the depositor; ? = inconclusive; · = not tested or not shown; + = active, no number.

SMILES	3CLpro inhibitor	RN4220 kill	Mtb bLac sens	Sa ugtP lethal	CCHFV vOTU inh	MazF activator
FC(F)(F)c1cccc(NC(=S)Nc2ccc(Cl)cc2Cl)c1	0	98*	95	84*	-14	6
CCn1c(SCc2ccccc2Cl)nc2ccccc21	0	0	24	91*	1	4
COc1ccc(CN2CCC3C=CCc4cccc(c43)C2)cc1 (configuration not stated)	·	-3	·	-3	·	·
O=C(c1ccco1)[C@@H]1[C@@H]2C(=O)N(c3ccccc3)C(=O)[C@@H]2C2c3ccccc3C=CN21 (some centres not stated)	-1	5	0	-2	96*	-7
O=C(NC1CCCCC1)C(c1ccnc2ccccc12)N1CCc2ccccc2C1 (configuration not stated)	·	·	·	·	76*	·
COc1cc2c3nnc(-c4ccccc4)c-3cn(Cc3ccccc3F)c2cc1OC	-8	9	12	7	-84	734*
C=CCC(O)c1c(-c2ccccc2)nn(C)c1Cl (configuration not stated)	-2	-1	-4	-3	1	4
COc1cccc(C=NNC(=O)c2ccc(COc3ccc(Cl)cc3Cl)o2)c1	·	5	·	-14	·	·
COc1cc(C=NN=C2SC(CC(=O)O)C(=O)N2c2ccc(O)cc2)ccc1O (configuration not stated)	·	3	·	-2	·	·
O=C(CSCC(=O)Nc1ccccc1)NN=Cc1c(O)ccc2ccccc12	·	-3	·	13	·	·
Cc1ccc2nc(N3C(=O)C(O)=C(C(=O)c4cc5ccccc5o4)C3c3cccs3)sc2c1 (configuration not stated)	5	·	1	·	·	80*
Cc1csc(C(C#N)=NO)n1	·	4	·	1	·	·
Cc1onc(-c2c(Cl)cccc2Cl)c1CON=C(C#N)c1c(Cl)cccc1Cl	·	4	·	0	·	·
CCOc1cccc(C2C(C(=O)c3ccc(C)o3)=C(O)C(=O)N2c2nccs2)c1 (configuration not stated)	6	2	-7	2	12	+
O=C(O)CN1C(=O)/C(=C\c2cn(-c3ccccc3)nc2-c2ccccc2)SC1=S	8	·	-4	·	·	-25
CC(=O)O[C@H]1CC[C@]2(C)C3CC[C@@]4(C)C(C[C@@H](O)[C@@H]4O)C3[C@@H](OC(C)=O)C[C@H]2C1 (some centres not stated)	·	·	·	·	0	3
Nc1nonc1C(=O)NCCNCc1c(OCc2ccccc2F)ccc2ccccc12	1	1	85	-27	-8	59*
Cc1ccc(C(C)C)c(OCc2nn(CC(=O)c3ccc(Cl)cc3)c3[n+]2CCCCC3)c1	4	100*	100	99*	10	11
CCCOC(=O)C1NC(=O)N2C1SC(C)(C)C2C(=O)OCCC (configuration not stated)	·	7	·	-3	·	·
NC(N)=NN=Cc1ccc(OCc2ccccc2)c(OCc2ccccc2)c1	·	101*	·	101*	·	·
COC(=O)C1=C(c2ccc(F)cc2F)CC2CCC1N2C(=O)NCCNC(C)=O (configuration not stated)	·	1	·	1	·	·
COc1ccc(-c2cc3nc(-c4ccccc4)cc(N4CCC(O)CC4)n3n2)cc1	-3	-10	3	90*	-25	-6
CC1(C)c2[nH]c3ccccc3c2CC2C(=O)N(c3ccc(F)cc3F)C(=O)N21 (configuration not stated)	·	2	·	1	·	·
CN1C(=O)C(C)(C)c2cc(S(=O)(=O)NCc3ccc(Cl)cc3)ccc21	5	3	?	4	24	5
CC1CC(C)CN(S(=O)(=O)c2ccc(C(=O)Nc3nnc(-c4cccs4)o3)cc2)C1 (configuration not stated)	-4	100*	93	100*	12	-6
SMILES	3CLpro inhibitor	RN4220 kill	Mtb bLac sens	Sa ugtP lethal	CCHFV vOTU inh	MazF activator
Cc1ccc(NC(=O)/C=C/c2cccc(C(F)(F)F)c2)cc1	-1	8	50	3	8	2
CCCCCCCCn1c2c(c(=N)c3ccccc31)CCC2	-5	98*	·	98*	20	7
N#CC1=C(N)Oc2c(ccc3ccccc23)C1c1cccs1 (configuration not stated)	0	·	7	·	·	59*
Cc1cc(C=C2NC(=O)NC2=O)c(C)n1-c1sc2c(c1C#N)CCCC2	·	10	·	-8	·	·
COc1ccc(NC(=O)c2cc(-c3cc(C)cc(C)c3O)n[nH]2)cc1Cl	0	50	70	90*	5	3
CCC[C@@H](CN1CCC[C@H]1CN1C(N)=NC[C@@H]1Cc1ccccc1)N1C[C@@H](Cc2ccccc2)N(CCCC2CCCC2)C1=N	·	·	100	·	·	-4
CCOC(=O)/C=c1/s/c(=C/c2ccc3cc(OC)ccc3c2)c(=O)n1CC(=O)NCC1CCCO1 (configuration not stated)	·	2	·	-3	7	80*
CC(C(=O)Nc1ccc2ccccc2c1)C1C[C@@]1(C)C(NC(=O)c1cnccn1)c1ccccc1 (some centres not stated)	·	1	·	7	·	·
Cc1nnc(NC(=O)c2sc3nc(-c4cccs4)cc(C(F)(F)F)c3c2N)s1	-11	·	?	·	-19	-27
CCCSc1cc(N2CCCC2)nc(-c2ccccc2)n1	-5	-1	2	27	10	-1
CC(=O)OC1C[C@@]2(C)C(CC(O)C3[C@@]4(C)CCC(O)C(C)C4CC[C@@]32C)C1=C(CCC=C(C)C)C(=O)O (some centres not stated)	·	100*	·	100*	·	·
Cc1ccc(/C=N/Nc2ccc3c(C(F)(F)F)cc(C(F)(F)F)nc3n2)cc1	2	·	6	·	·	285*
NC(=O)c1cc(-c2ccccc2)sc1NC(=O)Cc1ccc(S(=O)(=O)N2CCOCC2)s1	19*	3	-7	3	13	13
COc1ccc(C(=O)Nc2ccc(N3CCN(C)CC3)cc2)cc1[N+](=O)[O-]	1	10	-3	3	0	9
O=C(C1=C(c2ccccc2)C(=O)c2ccccc2C1=O)c1ccccc1	3	97*	·	96*	29	4
CCC[C@@H](CN1CCC[C@H]1CN1C(N)=NC[C@H]1CC(C)C)N1C[C@@H](Cc2ccccc2)N(CCCC2CCCC2)C1=N	·	100*	100	101*	11	8
CN1CCN(CCC(=O)NN=Cc2cc3c(cc2[N+](=O)[O-])OCO3)CC1	·	1	·	5	·	·
COc1ccccc1N=Nc1c(O)[nH]c2ccc(Br)cc12	1	1	3	2	23	137*
Cc1ccccc1-n1c(SCc2c(C)noc2C)nnc1-c1cccnc1	-3	-12	-3	-9	14	70*
O=[N+]([O-])c1ccc(OCc2cn(C(CO)c3ccccc3)nn2)c(Br)c1 (configuration not stated)	·	11	·	12	·	·
O=C(NN=C/C=C/c1ccccc1)c1ccccc1Br	·	2	·	6	·	·
